An excerpt weighted towards active compounds, which were near 11% of everything screened.
FLuc inh: inhibitors of firefly (Photinus pyralis) luciferase; purified P. pyralis luciferase, luminescence, biochemical; Potency, µM (doses to about 115 µM), usual class: inhibitors; P08659; AID 1347043; hit rate 2.5% among 76,000; further: nearly all actives have a fitted effect of over 65% in size
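Biochemical qHTS: compound (6-point titration) added to 10uM D-luciferin plus 10uM ATP in Tris acetate pH 7.5 buffer with Mg, Tween-20 and BSA, then purified enzyme at 10nM; light output imaged.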
HEK293 tox: cytotoxic compounds in HEK 293 cells | HEK 293 viability, ATP luminescence (CellTiter-Glo), 48-72 h | Potency, µM (highest dose often 115 µM), inactives show top-dose activity change, negative = cytotoxicity, actives largely listed as inhibitors | hit rate 6.6% among 94,000 | AID 1345083; further: nearly all actives have a fitted effect of over 60% in size
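Pintool-delivered compounds were incubated with HEK 293 cells (250 cells/well) at 37 degree Celsius for 48 or 72 hr. ATP-dependent luminescence (CellTiter-Glo) then reported remaining viable cells.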
3T3 cytotox: kills NIH 3T3 cells; NIH 3T3 viability, CellTiter-Glo ATP luminescence, 48-72 h; Potency, µM (top dose mostly 96.7 µM), for the others: at the highest dose activity change, negative = cytotoxicity, actives largely listed as inhibitors; hit rate 4.3% among 94,000; AID 1345082; further: nearly all actives have a fitted effect of over 55% in size
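Cells were seeded at 400 per well, treated with pin-transferred compound, and kept 48 or 72 hr at 37 °C before CellTiter-Glo addition and luminescence imaging of cellular ATP.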
NPR1 antag: antagonists of human natriuretic peptide receptor Npr1; Potency, µM (titrated, usually from 46.3 µM), without a hit: at the top dose activity change, negative = inhibition, most hits filed as inhibitors; P16066; hit rate 1.6% among 76,000; HEK293 hNpr1 GloSensor cGMP, ANP-stimulated luminescence; calls by dose curve; further: nearly all actives have a fitted effect of over 60% in size
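Compound pre-incubated 30 min at room temperature on GloSensor-loaded HEK293 cells stably carrying hNpr1 and the pGS-40F cGMP biosensor. Stimulation uses hNppA at 0.1 nM final; luminescence is taken at baseline and 20 min post-agonist.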
Active calls of the source: *; [ ] = another dose, or the depositor's remark. Unless noted, the call rests on the fitted dose curve; in most records, active means well fitted curve in the direction sought with a large enough effect; inconclusive means small, poorly fitted or top-dose-only effect, or another doubt; inactive means no such curve, though single readings can be large; an effect the other way counts as inactive or inconclusive. On the % scale 0 is the no-effect control and ±100 the full control effect; potency means the concentration at half of the fitted maximal effect.

Screening CNC(=O)c1cccc2c1CCN2C(=O)Nc1ccc(F)cc1 returned FLuc inh 0.71µM*, HEK293 tox -10%, 3T3 cytotox -28% and NPR1 antag 11µM*.
`COc1ccc2nc([C@H]3CCN(Cc4cccc(C#N)c4)C3)[nH]c2c1` gave FLuc inh inactive, HEK293 tox 40µM*, 3T3 cytotox 32µM* and NPR1 antag -10%[70.6 µM].
`CC1(c2cccnc2)N(Cc2ccccc2)C(=O)OC12CCN(C(=O)c1cnccn1)CC2` (centres undefined) gave FLuc inh inactive, HEK293 tox -15%, 3T3 cytotox 28µM* and NPR1 antag -9%.
`Cc1nn2c(c1-c1ccccc1-c1ccccc1)N(Cc1ccc(OCC(=O)O)cc1)CCC2` gave FLuc inh inactive, HEK293 tox inconclusive, 3T3 cytotox inconclusive and NPR1 antag -25%.
Screening COc1ccc(C2Cn3cnc(C(=O)N4CCC(C(=O)NCc5ccc(C)cc5)CC4)c3CO2)cc1 (centres undefined) returned FLuc inh inactive, HEK293 tox 10%, 3T3 cytotox inactive and NPR1 antag -1%.
Screening Cc1nc(C(=O)N2CC(=O)N(C3CCCCC3)CC(OCc3ccccc3)C2)cs1 (centres undefined) returned FLuc inh inactive, HEK293 tox -21%, 3T3 cytotox -1% and NPR1 antag -10%.
CN(C)c1cccc(C(=O)NCC2CCN(c3cc(-c4ccccc4)[nH]n3)CC2)c1 was read as FLuc inh 16µM*, HEK293 tox inconclusive, 3T3 cytotox inconclusive and NPR1 antag -15%.
`COc1ccccc1CN1CCCn2nc(C)c(-c3cccnc3N3CCOCC3)c21` gave FLuc inh inactive, HEK293 tox inconclusive, 3T3 cytotox inconclusive and NPR1 antag -16%[70.6 µM].
O=C(Nc1cc(-c2ccncc2)nn1-c1ccccc1)c1ccc(Cl)cc1 was read as HEK293 tox 79µM* and 3T3 cytotox inconclusive.
For CC(=O)N1CCN(C(=O)c2cn3cc(-c4ccc(F)cc4)sc3n2)CC1 the results were HEK293 tox -4% and 3T3 cytotox -30%.
For O=C(c1ccccc1F)N1CCn2c(nnc2C2CCNCC2)C1 the results were HEK293 tox 4% and 3T3 cytotox 28µM*.
For COC(=O)CNC(=O)c1nc(-c2cc(Cl)cc(Cl)c2)c2ccccn12 the results were FLuc inh inactive, HEK293 tox 35µM*, 3T3 cytotox -15% and NPR1 antag -25%.
Screening CC1CCN(C(=O)Cn2ccn3nc(-c4ccccc4)c(CO)c3c2=O)CC1 returned FLuc inh inactive, HEK293 tox 6%, 3T3 cytotox 1% and NPR1 antag 1%.
Cc1cccc(-c2noc([C@@H]3Cc4nc[nH]c4CN3C(=O)NC(C)C)n2)c1 was read as FLuc inh inconclusive, HEK293 tox -18%[172 µM], 3T3 cytotox inconclusive and NPR1 antag -1%[70.6 µM].
For COc1ccc(Nc2ccnc(N3CCN(C(=O)Cc4cccc(Cl)c4)CC3)n2)cc1 the results were HEK293 tox inconclusive and 3T3 cytotox 28µM*.
For CN1CC(c2ccccc2)CC2(CCN(C(=O)CCCn3ccnc3)CC2)C1 (centres undefined) the results were FLuc inh inactive, HEK293 tox inconclusive, 3T3 cytotox inconclusive and NPR1 antag 1%.
`O=C(NCc1ccc(Cl)cc1)c1noc(-c2ccc(F)cc2)n1` gave FLuc inh inactive, HEK293 tox inconclusive, 3T3 cytotox -18% and NPR1 antag 1%.
Screening CC1=C[C@@H](CNC(=O)Nc2ccc(F)cc2)[C@H](C(C)C)C[C@H]1Cc1nc2c(C)cccc2[nH]1 returned FLuc inh inconclusive, HEK293 tox inconclusive, 3T3 cytotox 40µM* and NPR1 antag -23%.
Screening COc1cc(F)ccc1-c1cc(C(=O)NCCc2cnc[nH]2)c2c(c1)N(C)CCO2 returned FLuc inh inactive, HEK293 tox inconclusive, 3T3 cytotox 100µM* and NPR1 antag 3%[70.6 µM].
Cc1nn(-c2ccccc2)c2c1C(C)N(C1CCN(C(=O)c3ccc(F)cc3)C1)C2=O (centres undefined) was read as HEK293 tox 45µM* and 3T3 cytotox inconclusive.
Screening COCCNC(=O)[C@H]1C[C@H](Oc2ccccc2)CN1Cc1ccc2[nH]ccc2c1 returned FLuc inh inactive, HEK293 tox 10µM*, 3T3 cytotox inconclusive and NPR1 antag -4%.
Screening O=C1[C@@H]2C[C@@H](CN2Cc2ccc3c(c2)OCO3)Oc2ccccc2N1Cc1ccccn1 returned FLuc inh inactive, HEK293 tox 79µM*, 3T3 cytotox inconclusive and NPR1 antag -18%[70.6 µM].
For COc1ccc(-c2ccc3ncc(Nc4cnccn4)n3n2)cc1OC the results were FLuc inh inactive, HEK293 tox inconclusive, 3T3 cytotox 25µM* and NPR1 antag 4%[70.6 µM].
`COc1ccc(CNC(=O)c2c(C)noc2-c2cc(OC)cc(OC)c2)cc1` gave FLuc inh inactive, HEK293 tox inconclusive, 3T3 cytotox -7% and NPR1 antag -2%.
`O=c1n(CCN2CCCN([S+](=O)([O-])c3ccccc3)CC2)nc2n1CCCC2` gave HEK293 tox -5% and 3T3 cytotox -22%.
`OCc1ccc(CN2C[C@H](O)C[C@H]2c2nc(-c3ccc(OC(F)(F)F)cc3)no2)o1` gave FLuc inh 45µM*, HEK293 tox inconclusive, 3T3 cytotox inconclusive and NPR1 antag -12%[70.6 µM].
Screening COc1ccc(N2CC(c3noc(-c4ccccc4F)n3)CC2=O)cc1OC (centres undefined) returned FLuc inh inactive, HEK293 tox -3%, 3T3 cytotox -15% and NPR1 antag 0%.
For Cc1nn(C(=O)CCCC(=O)N2CCC(CCOc3ccc(F)cc3)C2)c2ccccc12 (centres undefined) the results were FLuc inh inactive, HEK293 tox 4%, 3T3 cytotox -1% and NPR1 antag inconclusive.
For CCOCCCNC(=O)N1CC(Oc2ccc(-c3nc(-c4ccccc4)no3)cc2)C1 the results were FLuc inh inconclusive, HEK293 tox inconclusive, 3T3 cytotox -28% and NPR1 antag 0.56µM*.
Screening Cn1nc(CN2CCOCC2)c2c1CCN(S(=O)(=O)c1cccc3cccnc13)C2 returned HEK293 tox -3% and 3T3 cytotox -13%.
For COc1ccccc1C(=O)N1C[C@@H](CO)[C@H](NC(=O)c2ccccc2)C1 the results were HEK293 tox inactive and 3T3 cytotox -9%.
